This is an account of results in PubChem BioAssay AID624330 (Southern Research Specialized Biocontainment Screening …, 2012).

The structures appear in SMILES notation. Out of some 340,000 compounds screened, about 2,100 (0.62%) were called active.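 How the source made its calls: active means first-screen hits whose inhibition reached a set limit at any dose in the follow-up dose series; inconclusive means inhibition above the set first-screen limit but never retested; inactive means the rest.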 Not all results are given here. Entries with a potency or affinity are not part of this list.

This assay deals with Rac GTPase-activating protein 1 (Homo sapiens) (UniProt Q9H0H5). As to the kind of experiment: blockers of MgcRacGAP-driven Rac1 GTP hydrolysis – biochemical, ADP Hunter fluorescence, primary and confirmatory, confirmation (AID 624330).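 Further: fluorescence reports GDP produced by GAP-driven GTP hydrolysis.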 The conditions noted are these: MgcRacGAP-stimulated Rac1 GTP hydrolysis, at 30 µM, active compounds read high, GST-tagged Rac1 F28L mutant substrate.
Chain of Rac GTPase-activating protein 1 (Homo sapiens) (Q9H0H5 whole entry, looked up): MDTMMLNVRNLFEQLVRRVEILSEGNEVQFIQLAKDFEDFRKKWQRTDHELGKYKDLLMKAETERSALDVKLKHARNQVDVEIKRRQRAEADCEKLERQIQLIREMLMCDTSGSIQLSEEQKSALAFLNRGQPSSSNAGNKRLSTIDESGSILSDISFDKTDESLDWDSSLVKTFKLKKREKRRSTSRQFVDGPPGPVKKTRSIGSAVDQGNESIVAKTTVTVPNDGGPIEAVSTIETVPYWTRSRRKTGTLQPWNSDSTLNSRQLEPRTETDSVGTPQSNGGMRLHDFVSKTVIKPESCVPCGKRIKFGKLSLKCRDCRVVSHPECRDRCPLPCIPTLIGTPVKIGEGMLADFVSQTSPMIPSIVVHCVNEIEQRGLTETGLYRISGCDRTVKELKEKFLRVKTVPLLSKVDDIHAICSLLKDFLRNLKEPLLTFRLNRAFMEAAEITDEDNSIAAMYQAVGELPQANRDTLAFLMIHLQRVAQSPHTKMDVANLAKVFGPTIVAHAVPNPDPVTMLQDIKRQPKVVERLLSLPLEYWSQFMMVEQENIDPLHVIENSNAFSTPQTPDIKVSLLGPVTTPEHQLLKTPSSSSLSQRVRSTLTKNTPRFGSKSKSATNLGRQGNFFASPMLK
Broadly, the inhibition is the change of the read-out against control, counted positive when it falls. As to `Cn1c(SCC(=O)NCC2CCCO2)nnc1-c1cccc(NC(=O)c2ccccc2F)c1` (stereo not drawn), the inhibition was 2.1% (inactive). On to `COCCCNC(=O)COc1ccc(S(=O)(=O)Nc2ccccc2)cc1`, for which the inhibition was 5.23% (inactive).

As for `NCC12CC3CC(CC(O)(C3)C1)C2`, the inhibition was 9.89% (inactive). On to `NC(=O)CC12CC3CC(C1)CC(CC(N)=O)(C3)C2`, for which the inhibition was -1.41% (inactive).

In the case of `COCC(C)NCc1ccc(C)cc1C` (stereo not drawn), the inhibition is 16.8% (inactive). As for `COCC(C)NCc1cccc2ccccc12` (stereo not drawn), the figure is 26.8% (inactive); as for `CCOc1ccccc1N1CC(C(=O)Nc2cc(Cl)ccc2C)CC1=O` (stereo not drawn), -1.6% (inactive); as for `Cc1ccc(Cl)cc1N1CCN(C(=O)CN(C2CCCCC2)S(C)(=O)=O)CC1`, 1.2% (inactive).

`O=C(Nc1ccccc1Cl)C1CCN(S(=O)(=O)c2cccc3nonc23)CC1`: the inhibition was -1.65% (inactive). Turning to `CCN(CC)c1ccc(CNc2ccc3c(c2)ncn3C(C)(C)C)cc1`, the inhibition was 6.25% (inactive). In the case of `CCOc1ccc(/C=N/Nc2nc(=O)[nH]nc2C)cc1OC`, the inhibition is 7.43% (inactive). For the compound `CCOc1cc(/C=N/Nc2cc(C)nc(-n3nc(C)cc3C)n2)ccc1O`, the inhibition was 11.4% (inactive). Regarding `CCOc1cc(/C=N/Nc2nncc(-c3ccccc3)n2)ccc1O`, the inhibition is 13.6% (inactive).

Consider `CCOc1cc(/C=N\Nc2nc(-c3ccc(C)cc3)c(NC(C)=O)s2)ccc1O`, for which the inhibition is 8.08% (inactive). As for `C[C@H](CO)N1C[C@H](C)[C@@H](CN(C)C(=O)Nc2ccc(C(F)(F)F)cc2)Oc2ccc(NS(=O)(=O)c3cccs3)cc2C1=O`, the figure is 6.16% (inactive); as for `CC(C)NC(=O)CCCc1cn(C)c2ccccc12`, 3.62% (inactive). As for `COCCNC(=O)c1onc(CSc2ccccc2)c1C(=O)O`, the figure is 7.12% (inactive); as for `CC(C)CN(C(=O)COC(=O)/C=C/c1ccc(Cl)c(Cl)c1)c1c(N)n(Cc2ccccc2)c(=O)[nH]c1=O`, 10.7% (inactive); as for `COC(=O)c1ccc(CNC(=O)COC(=O)/C=C/c2cc(OC)c(OC)c(OC)c2)cc1`, -11.7% (inactive).

Regarding `COc1ccc(/C=C/C(=O)OCC(=O)NCc2ccccc2)cc1OC`, the inhibition was -1.57% (inactive). As to `COc1cc(/C=C/C(=O)OCC(=O)NCc2ccccc2OC)ccc1O`, the inhibition is -4.08% (inactive). As for `CCN(C(=O)COC(=O)/C=C/c1ccc(OC)c(OC)c1)c1c(N)n(Cc2ccccc2)c(=O)[nH]c1=O`, the figure is 4.28% (inactive). As for `COc1cc(/C=C/C(=O)O)ccc1O`, the figure is 22.1% (inactive).

Regarding `COC(=O)c1ccc(CNC(=O)COC(=O)/C=C/c2ccc(OC)c(OC)c2)cc1`, the inhibition is 1.48% (inactive). For `COc1cc(/C=C/C(=O)OCC(=O)N(C)Cc2ccccc2)cc(OC)c1OC`, the inhibition is 5.49% (inactive). As for `CCOC(=O)C(Cc1c(F)cccc1Cl)c1ccnc2nc(N)nn12` (stereo not drawn), the figure is 7.53% (inactive); as for `CCC(CC)CN1C(Nc2ccccc2)=NC[C@@H]1CC(C)C`, 7.15% (inactive); as for `Cn1c(SCC(=O)NNC(=O)c2ccc(Br)cc2)nnc1-c1cccnc1`, 6.67% (inactive).

`CC1CN(CC(=O)NN=C(c2ccccc2)c2ccccc2)CC(C)O1` (stereo not drawn): the inhibition is 8.46% (inactive).

For the compound `Cc1cccc2sc(NC(=O)CSc3nc4ccccc4o3)nc12`, the inhibition is 7.18% (inactive). As for `CC(Sc1ncnc2ccccc12)C(=O)Nc1ccc2c(c1)OCO2` (stereo not drawn), the figure is 5.78% (inactive). For the compound `COc1ccc(OC(C)C(=O)N2CCN(c3ccccn3)CC2)cc1` (stereo not drawn), the inhibition was -1.84% (inactive). For the compound `CC1CCCN(C(=O)COC(=O)CNS(=O)(=O)c2ccc3ccccc3c2)C1` (stereo not drawn), the inhibition was 11.5% (inactive). As to `COc1cc(/C=C/C(=O)OCC(=O)NCCCc2ccccc2)cc(OC)c1OC`, the inhibition is 2.15% (inactive). Take `COc1ccc(/C=C/C(=O)OCC(=O)NCCCc2ccccc2)cc1OC`: the inhibition was 1.47% (inactive).

Regarding `O=C(NCCc1c[nH]c2ccccc12)C(=O)NCC(c1ccco1)N1CCN(c2ccc(F)cc2)CC1` (stereo not drawn), the inhibition was 5.54% (inactive).

`C[C@@H]1CN([C@@H](C)CO)C(=O)c2cc(-c3ccccc3F)cnc2O[C@H]1CN(C)Cc1cccc(F)c1`: the inhibition is 5.55% (inactive). Take `COc1cccc2c(C)c(C(=O)O)[nH]c12`: the inhibition is 7.15% (inactive). Consider `COc1ccc(OC)c2c(C)cc(C)nc12`, for which the inhibition is 4.59% (inactive). As for `COc1ccc(N(CC(=O)Nc2ccc(OC)c(OC)c2)S(=O)(=O)c2ccccc2)cc1Cl`, the inhibition was 12.2% (inactive). As for `CCOC(=O)C1CCN(Cc2ccc(OC)c(OCc3ccccc3)c2)CC1`, the figure is 27.7% (inactive); as for `COc1ccccc1C(=O)N1CCN(C2CCN(Cc3ccccc3)CC2)CC1`, 19.4% (inactive). In the case of `COc1ccc(C(=O)N2CCN(C3CCC(c4ccccc4)CC3)CC2)cc1OC` (stereo not drawn), the inhibition was 23.6% (inactive). As for `COc1cc(C(=O)N2CCN(CCCc3ccccc3)CC2)cc(OC)c1OC`, the figure is 15.2% (inactive).

In the case of `COc1cc(OC)cc(C(=O)N2CCN(C3CCN(Cc4ccccc4)CC3)CC2)c1`, the inhibition is 29% (inactive). With `COc1ccc(C(=O)N2CCN(C(=O)Cc3ccccc3)CC2)cc1OC`, the inhibition is 3.19% (inactive). For the compound `CCOC(=O)C1CCN(Cc2ccc(OCc3ccccc3)c(OC)c2)CC1`, the inhibition was 15.7% (inactive). As for `CCc1ccc(CN2CCN(C(=O)c3cccc(OC)c3OC)CC2)cc1`, the figure is 23.3% (inactive); as for `CCn1c(Cc2cccs2)nnc1SCC(=O)Nc1ccc(OC)c(OC)c1`, 7.07% (inactive). As for `O=C(CCCn1c(=O)oc2ccccc21)N1CCc2ccccc2C1`, the figure is 8.41% (inactive); as for `O=C(CSc1nccc(=O)[nH]1)Nc1cccc2ccccc12`, 8.22% (inactive); as for `Cc1cc(C)cc(NS(=O)(=O)c2ccc3[nH]c(=O)ccc3c2)c1`, 6.34% (inactive). For the compound `CCCCN(C(=O)c1cccc(-c2ccc(OC(C)=O)cc2)c1)c1c(N)n(CCC)c(=O)[nH]c1=O`, the inhibition is 8.17% (inactive). Consider `CCc1c(C)c2ccc(O)c(CN(C)C)c2oc1=O`, for which the inhibition was 3.54% (inactive). Turning to `CC(C)c1cc(C(F)(F)F)n2nc(C(=O)Nc3ccc(-n4cnnn4)cc3)cc2n1`, the inhibition is 0.65% (inactive).

For `CCc1cc(C(=O)N2CCCC(CNC(=O)c3ccc(-c4ccccc4)cc3)C2)no1` (stereo not drawn), the inhibition was 1.46% (inactive).

As for `O=C(COC(=O)c1ccc(O)cc1O)Nc1cccc2ccccc12`, the inhibition is 4.44% (inactive). `CC12CCC(=O)C=C1C(F)CC1C2C(O)CC2(C)C1CCC2(O)C(=O)CO` (stereo not drawn): the inhibition was -2.17% (inactive).
